# PubChem BioAssay AID504374 (National Center for Advancing Translational Sciences (NCATS), 2011)
# Among all 1,500 compounds or so, about 100 (6.7%) were called active. Not shown: some 7% with an inconclusive outcome. Calls follow the shape of the dose curve; as a rule, active = well fitted inhibition curve with a large enough effect; inconclusive = small, poorly fitted or top-dose-only effect, or effect the other way; inactive = flat fitted curve, though single readings scatter. The entries come from a sample that favours actives as a whole. Where a call stands in place of a potency, no number is given.
# Target: Runt-related transcription factor 1 (Homo sapiens) + Core-binding factor subunit beta (Homo sapiens) (UniProt Q01196+Q13951)
# Sequence (Q01196 whole entry, looked up): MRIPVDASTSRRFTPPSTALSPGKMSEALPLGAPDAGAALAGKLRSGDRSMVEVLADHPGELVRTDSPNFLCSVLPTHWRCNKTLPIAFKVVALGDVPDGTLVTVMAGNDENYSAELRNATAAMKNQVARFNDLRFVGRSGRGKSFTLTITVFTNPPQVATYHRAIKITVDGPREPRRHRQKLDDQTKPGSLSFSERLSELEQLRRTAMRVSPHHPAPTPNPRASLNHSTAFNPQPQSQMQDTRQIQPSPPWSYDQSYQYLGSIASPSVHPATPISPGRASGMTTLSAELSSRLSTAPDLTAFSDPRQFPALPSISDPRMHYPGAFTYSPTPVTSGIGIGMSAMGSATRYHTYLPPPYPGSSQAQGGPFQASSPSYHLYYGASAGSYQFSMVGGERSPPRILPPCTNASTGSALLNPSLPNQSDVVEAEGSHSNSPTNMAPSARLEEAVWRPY
# Sequence (Q13951 whole entry, looked up): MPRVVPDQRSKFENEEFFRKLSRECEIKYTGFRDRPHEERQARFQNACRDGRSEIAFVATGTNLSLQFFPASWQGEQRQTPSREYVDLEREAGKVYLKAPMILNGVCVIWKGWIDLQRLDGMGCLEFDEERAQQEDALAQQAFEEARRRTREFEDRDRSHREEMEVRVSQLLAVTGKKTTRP
# Assay: qHTS Assay for Compounds Blocking the Interaction Between CBF-beta and RUNX1 for the Treatment of Acute Myeloid Leukemia: Hit Validation; also: nearly all actives have a fitted effect of over 60% in size
# Conditions: AlphaScreen CBFb-His/RUNX1-biotin binding; series mostly up to 59.8 µM
# Summary of the method: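 AlphaScreen proximity assay: His-tagged CBF-beta and biotinylated RUNX1 (30 nM each) preincubated 20 min, then compound 15 min, then nickel and streptavidin beads 90 min, all at room temperature; signal read at […]em 440 nm.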
# Potency is read from the fitted curve at half-maximal effect.
row,Compound,Potency
1,Cc1onc(-c2c(F)cccc2Cl)c1C(O)c1ccc(F)cc1 (stereo not drawn),inactive
2,COc1ccc(/C=N/NC(=O)c2ccco2)cc1OCc1ccccc1,inactive
3,COc1ccc(/C(C#N)=C/c2ccccn2)cc1,inactive
4,O=C(Nc1ccccc1)NC1CCCCNC1=O (stereo not drawn),inactive
5,CC(=O)Nc1ccc(OCCOc2ccc([N+](=O)[O-])cc2)cc1,inactive
6,CCCCNC(=O)NCCN1CCOCC1,inactive
7,Cc1ccc(/C=N/N2CCN(c3ccccn3)CC2)o1,inactive
8,O=C(O)COCC(=O)N1CCN(C2c3ccccc3-c3ccccc32)CC1,inactive
9,CCN(CC)c1ccc(/C=N/NC(=O)c2ccco2)c(O)c1,31.6 µM (active)
10,CNC(=O)/C(C#N)=C1\SC(Cc2ccc(F)cc2)C(=O)N1c1ccccc1C (stereo not drawn),inactive
11,NNC(=O)c1ccc(COc2ccc([N+](=O)[O-])cc2)o1,inactive
12,CCC(=O)Nc1cccc(C(=O)OC)c1,inactive
13,O=C(Nc1ccc(Cl)cc1)Nc1ccc(C(=O)N2CCOCC2)cc1,inactive
14,CCOC(=O)N1CCN(CC(=O)Nc2sc(CC)cc2C(=O)c2ccc(OC)cc2)CC1,inactive
15,O=S(=O)(c1ccc(C(F)(F)F)cc1)N1CCCN(c2ccc(C(F)(F)F)cn2)CC1,inactive
16,Cc1ccc(Cn2nc(C)cc2C(=O)Nc2ccc(Cl)cc2)cc1,inactive
17,CCCC(=O)NC(c1cccs1)c1cc([N+](=O)[O-])c2cccnc2c1O (stereo not drawn),3.98 µM (active)
18,COC(=O)Cc1[nH]c(=O)[nH]c1C(=O)OC,inactive
19,Nc1ncccc1OCc1ccc(Cl)c(Cl)c1,inactive
20,COCCn1c(-c2ccc(Cl)cc2)nc2oc3cc(OC)ccc3c(=O)c2c1=O,inactive
21,Oc1ccc2ccccc2c1C=Nc1ccccc1,inactive
22,Cc1onc(-c2ccccc2)c1C(=O)NC(=S)NNC(=O)c1ccco1,inactive
23,C[N+](C)(C)CCCN(Cc1ccc2c(c1)OCO2)C(=O)NC1CCCCC1,inactive
24,CCOc1cc(/C=N/n2c(C)nnc2C)ccc1O,inactive
25,CCCc1nc2sc3ccccc3c(=O)c2c(=O)n1Cc1ccc(OC)cc1,inactive
26,CC(C)NC(=O)Nc1cccc(Cl)c1,inactive

row,Compound,Potency
1,O=C(NC(=S)Nc1ccccc1N1CCCC1)c1ccco1,inactive
2,CCOC(=O)/C(C#N)=C/Nc1cc(F)ccc1C,inactive
3,CC(Cc1c[nH]c2ccccc12)C(=O)O (stereo not drawn),12.2 µM (active)
4,C=CCNC(=S)Nc1c(C(=O)OC)[nH]c2cc(OC)ccc12,inactive
5,CC(c1ccccn1)N(CCN(C)C)C(=S)Nc1cccc(F)c1 (stereo not drawn),3.44 µM (active)
6,N#CC(C#N)=Cc1ccc(OC(=O)c2ccccn2)cc1,6.12 µM (active)
7,Cc1ccc(Cl)cc1NC(=S)N(CCN(C)C)C(C)c1ccccn1 (stereo not drawn),5.46 µM (active)
8,Cc1cc(C)cc(NC(=O)NCC(O)COc2ccc([N+](=O)[O-])cc2)c1 (stereo not drawn),inactive
9,N#Cc1ccc(S(=O)(=O)N2CCCN(c3ccc(C(F)(F)F)cn3)CC2)cc1,inactive
10,Cc1ccccc1NC(=S)N(CCN(C)C)C(C)c1ccccn1 (stereo not drawn),4.86 µM (active)
11,COc1ccc(NC(=O)c2cccs2)cn1,inactive
12,CC(=O)NNC(=S)Nc1cccc(F)c1,inactive
13,c1ccc(-c2ccc(-c3ccccn3)nn2)nc1,2.82 µM (active)
14,COc1ccc(/C=N/NC(=S)Nc2cc(C(F)(F)F)ccc2Cl)cc1,inactive
15,Cc1onc(-c2c(F)cccc2Cl)c1C(=O)Nc1ccccc1N1CCOCC1,inactive
16,CC(C)(C)c1ccc(CCC2OCC(C[N+]3(C)CCOCC3)O2)cc1 (stereo not drawn),inactive
17,CCOC(=O)CC(=O)CSc1nc(CC)c(C)cc1C#N,inactive
18,Cc1nc(C)c(-c2ccnc(/N=C/NO)n2)s1,inactive
19,CCOC(=O)NC1=NCC(C)S1 (stereo not drawn),inactive
20,CCCC(=O)c1cc(O)c(O)cc1O,4.47 µM (active)
21,Cc1cc2nc(-c3ccccc3)cc(=O)n2[nH]1,inactive
22,COc1ccc(N/C=C2\C(=O)c3c(sc(C)c3C)N(C)S2(=O)=O)cc1,inactive
23,COc1cccc2c1NC(C(=O)O)C1CC=CC21 (stereo not drawn),14.1 µM (active)
24,CCOC(=O)CN1NC2(CCCCCC2)NC1=S,inactive
25,Cc1c(C(=O)/C=C/N(C)C)nnn1-c1ccc(Cl)c(Cl)c1,inactive
26,Cc1cc(OCC(=O)c2cccc(C(F)(F)F)c2)n2cnnc2n1,inactive

row,Compound,Potency
1,Cc1ccc(NC(=S)Nc2ccccn2)cc1C,inactive
2,O=C1CSC(=S)N1/N=C/c1ccc(O)c(O)c1O,0.562 µM (active)
3,CSc1ccc(NC(=O)Nc2cc(C)ccn2)cc1,inactive
4,Oc1cccc(O)c1O,3.97 µM (active)
5,Cc1ccc(C)c(NC(=S)N(CCN(C)C)C(C)c2ccccn2)c1 (stereo not drawn),4.86 µM (active)
6,CCOc1ccccc1/C=C(/C#N)C(N)=O,inactive
7,COC(=O)CC1C(=O)NCCN1C(=S)Nc1ccc(F)cc1 (stereo not drawn),inactive
8,O=C1OCC2OC(O)C(O)C(O)C2OC(=O)c2cc(O)c(O)c(O)c2-c2c(O)c(O)c3oc(=O)c4c(c(O)c(O)c5oc(=O)c2c3c54)-c2c1cc(O)c(O)c2O (stereo not drawn),0.224 µM (active)
9,Cc1ccccc1Nc1ncc(C#N)c(N)n1,inactive
10,c1ccc(-c2nnc(-c3ccccn3)nc2NC2CCCCC2)cc1,2.24 µM (active)
11,CSC(=Nc1ccccc1)Nc1ccccc1,inactive
12,CCCCC(=O)Nc1ccc(NC(=S)NC(=O)c2ccco2)cc1OC,inactive
13,O=C(CN1CCCc2ccccc21)N1CCc2ccccc21,inactive
14,Cc1nn2c(NCCOCCO)c3c(nc2c1-c1ccccc1)CCC3,inactive
15,N#Cc1cnn(-c2ccccc2)c1NC(=O)CN1CCOCC1,inactive
16,CCn1c(NC(=O)C(C)C)c(-c2cccs2)c(=O)c2ccccc21,inactive
17,O=C(OCC(O)COC(=O)c1cccnc1)c1cccnc1,inactive
18,COc1cc(/C=N/Nc2ccc(S(N)(=O)=O)cc2[N+](=O)[O-])cc(OC)c1O,inactive
19,Nn1c(SCC(=O)Nc2ccc(S(N)(=O)=O)cc2)nnc1C(F)(F)F,inactive
20,COc1ccc(CCN(C)CCC(=O)Nc2cccc(C)c2)cc1OC,inactive
21,COc1ccc(/C=N/NC(=O)c2ccc3nc[nH]c3c2)cc1OC,inactive
22,O=C(O)c1ccccc1C1Nc2ccccc2C(=O)N1CCCN1CCOCC1 (stereo not drawn),inactive
23,COc1ccc(Oc2nc(-c3ccccn3)ncc2OC)cc1,12.6 µM (active)
24,CCOC(=O)/C(C#N)=C/Nc1ccccc1OC(F)(F)F,inactive
25,CC1=NN(c2nc3ccccc3s2)C(O)(C(F)(F)F)C1 (stereo not drawn),inactive
26,O=C(c1ccc(Cn2cc(Cl)c([N+](=O)[O-])n2)cc1)N1CCN(Cc2ccccc2)CC1,inactive
